Compound activity (PubChem BioAssay)
Only some compounds are listed: those with a hit (about 3.4% of all), similar ones and a draw of the others.
AmpC inh detg = blocks E. coli AmpC beta-lactamase in detergent assay; AmpC hydrolysis of nitrocefin, absorbance 480 nm, 0.01% Triton; Potency, µM (top dose mostly 114 µM), without a hit: top-dose activity change, negative = inhibition, usual class: inhibitors; 370,000 compounds, 0.041% hits; AID 485294;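 note: 0% = no-compound wells and -100% = no-enzyme wells; nearly all actives have a fitted effect of over 25% in size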
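AmpC (5.3 nM in the dispensed reagent) in 20 mM phosphate pH 7.0 with 0.01% (detergent screen) or 0.0001% Triton X-100 was preincubated with compounds for 15 min at room temperature. Nitrocefin was then added from an 800 uM solution, and hydrolysis was followed at 480 nm.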
RE007 growth inh = less growth of the S. pombe RE007 Vpr strain | 360,000 compounds, 0.21% hits | AID 651644 | Potency, µM (titrated, usually from 92.2 µM), without a hit: at the highest dose activity change, negative = less growth, most hits filed as inhibitors | S. pombe RE007 Vpr strain, BacTiter-Glo ATP luminescence, 24 h; active = well fitted falling curve with a large enough effect; inconclusive = small, poorly fitted or top-dose-only effect; inactive = no such curve, though single readings can be large or run the other way; note: nearly all actives have a fitted effect of over 50% in size
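Fission yeast RE007 carrying one integrated HIV-1 vpr copy, seeded at OD 0.01 in PMG+AL medium with 23 nL pinned compound. Grown 24 h at 30 degrees; viability read by BacTiter-Glo luminescence after 5 min.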
Giardia FBPA inh = blocks Giardia fructose-bisphosphate aldolase activity; A8B2U2; Potency, µM (doses to about 59.6 µM), inactives show at the top dose activity, negative = inhibition, most hits filed as inhibitors; 290,000 compounds, 0.71% hits; purified Giardia FBPA; note: nearly all actives have a fitted effect of over 55% in size
Target sequence (A8B2U2 whole entry, looked up): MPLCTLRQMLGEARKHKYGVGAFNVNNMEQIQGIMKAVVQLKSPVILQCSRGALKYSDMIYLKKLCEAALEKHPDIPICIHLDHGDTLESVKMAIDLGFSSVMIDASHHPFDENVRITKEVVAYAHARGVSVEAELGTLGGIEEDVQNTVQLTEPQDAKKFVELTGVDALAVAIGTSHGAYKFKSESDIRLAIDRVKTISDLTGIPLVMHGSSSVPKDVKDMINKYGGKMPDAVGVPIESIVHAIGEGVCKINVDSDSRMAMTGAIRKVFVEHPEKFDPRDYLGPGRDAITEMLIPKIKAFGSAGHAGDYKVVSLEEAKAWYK
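Giardia FBPA (40 nM reagent) was preincubated 10 min at RT with compound (up to 57.5 uM final), then substrate plus GAPDH/TPI/NAD/arsenate coupling system with diaphorase/resazurin was added; resorufin fluorescence (525/598 nm) was read after 20 min.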
Sm TGR inh = S. mansoni TGR enzyme inhibition; purified TGR, DTNB reduction, TNB absorbance 405 nm; Q962Y6; Potency, µM (series often up to 114 µM), for inactives: at the highest dose activity change, negative = inhibition, actives largely listed as inhibitors; 360,000 compounds, 3% hits; AID 485364; note: nearly all actives have a fitted effect of over 60% in size
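TGR 20 nM + NADPH 100 uM (dispensed conc.), cpd preinc 15 min RT; start with NADPH (500 uM addition) then DTNB (15 mM addition). Kinetic TNB absorbance, 405 nm filter. Four-parameter Hill fit across titration.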
AmpC inh no detg = blocks E. coli AmpC beta-lactamase in detergent-free assay; AID 485341; P00811; Potency, µM (highest dose often 57.1 µM), for the others: at the highest dose activity change, negative = inhibition, most hits filed as inhibitors; AmpC nitrocefin hydrolysis, absorbance 480 nm, 0.0001% Triton; 330,000 compounds, 0.52% hits;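 note: plate controls were no compound for no effect and no enzyme for full effect; nearly all actives have a fitted effect of over 20% in size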
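20 mM phosphate pH 7.0 + 0.01% (detergent screen) or 0.0001% Triton X-100; 5.3 nM AmpC reagent; cpd preinc 15 min RT; nitrocefin (800 uM stock) to start; A480 q20 s × 4 min; Activity was normalised to no-enzyme and no-compound control wells.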
Numbers without * were called inactive; ? = inconclusive; . = no result given. Unless noted, calls come from the whole dose curve; as a rule, active = well fitted curve in the direction sought with a large enough effect; inconclusive = small, poorly fitted or top-dose-only effect, or another doubt; inactive = no such curve, though single readings can be large; an effect the other way counts as inactive or inconclusive. Unless noted, % is set by controls: 0 for no effect and ±100 for the full control effect; potency is the fitted concentration of half-maximal effect.

SMILES	AmpC inh detg	RE007 growth inh	Giardia FBPA inh	Sm TGR inh	AmpC inh no detg
COc1ccc(NC(=S)NC(=O)Cc2ccccc2)c(OC)c1	?	22%	-10%	10µM*	-36%
COc1ccc(Cl)cc1NC(=O)c1c(NCc2sccc2C)sc2c1CCCC2	-6%	.	.	-1%	.
Cc1cc(Br)c(NC(=O)CCl)c(Br)c1	-3%	18%	-5%	32µM*	-4%
CCOc1ccc(N(CC(=O)NCCSc2ccccn2)S(C)(=O)=O)cc1	-7%	-9%	0%	13%	-8%
CC(=O)Nc1ccc(N=Nc2ccccc2)cc1	?	?	5%	-18%	-10%
O=C(c1ccccc1Cl)N(C(=O)c1ccccc1Cl)c1nccc(-c2cccs2)n1	3%	0%	7.9µM*	1%	-21%
O=C(NCc1ccco1)c1ccc(-c2ccccc2Cl)o1	-4%	-25%	-4%	25µM*	-40%
COc1ccc(C2Nc3cccc4cccc(c34)N2)cc1	3%	-10%	-21%	.	-18%
O=C(c1cccs1)N1C[C@@H](n2cc(-c3ccc(F)cc3)nn2)[C@H](O)C[C@@H]1c1ccc(Cl)cc1	.	-8%	.	.	.
Cc1nc([N+](=O)[O-])c(Sc2nc3ccccc3[nH]2)n1Cc1ccccc1	-5%	-26%	-4%	20µM*	-45%
Cc1ccc(S(=O)(=O)N2CCC(=O)N([C@H](COCc3cccc(C(F)(F)F)c3)C(C)C)CC2)cc1	.	3%	.	.	.
COc1ccc(C(=O)Nc2ccccc2-c2nnn(CC(N)=O)n2)cc1	.	-4%	.	.	.
COc1ccccc1Nc1nnc(SCC(=O)Nc2nc(-c3ccc(F)cc3)cs2)s1	0%	-6%	1%	-8%	16µM*
CN1CCN(C(=O)C2=C[C@H](c3csc4ccccc34)C[C@H](OCc3ccc(CO)cc3)O2)CC1	7%	2%	2%	-27%	189%
O=C(COc1ccccc1Cl)NCc1ccco1	0%	-9%	4%	-31%	4%
O=C(NCc1ccccc1)c1ccc2c(c1)N(Cc1cccc(Cl)c1)C(=O)c1ccccc1S2(=O)=O	7%	.	.	35%	.
O=C(c1ccc(CNS(=O)(=O)c2ccccc2)cc1)N1CCC2(CC1)OCCO2	0%	8%	-9%	40µM*	8%
Cc1sc(NC(=O)c2ccccc2)c(C#N)c1-c1ccccc1	-14%	0%	-15%	-3%	25µM*
CS(=O)(=O)Nc1cccc(C2=NN(S(C)(=O)=O)C(c3ccc4c(c3)OCO4)C2)c1 (centres undefined)	-4%	7%	3%	-3%	40µM*
COc1ccc(S(=O)(=O)N2N=C(c3cccc(NS(C)(=O)=O)c3)CC2c2ccco2)cc1 (centres undefined)	-2%	3%	.	22µM*	-36%
CC(C)CN(C)Cc1c(C(=O)N2CCc3ccccc3C2)nc2ccc(Cl)cn12	-10%	-24%	4%	-4%	67%
C=CCN(CC=C)C(=S)Nc1ccc2nsnc2c1	4%	5%	10µM*	?	-20%
COc1ccc(C(=O)COC(=O)CCN2C(=O)C3C4C=CC(C5CC45)C3C2=O)cc1 (centres undefined)	3%	-10%	.	25µM*	46%
CCCS(=O)(=O)c1c(S(=O)(=O)CCC)c2ccccn2c1C(=O)OC	2%	5%	3%	28µM*	-7%
O=C(NCc1ccco1)c1ccc([N+](=O)[O-])o1	-4%	-8%	-16%	28µM*	-17%
Cc1occc1-c1nnc(SCc2cc(=O)n3cc(Br)ccc3n2)n1C	-1%	-16%	6%	45µM*	-6%
COc1ccc(NS(=O)(=O)c2ccc3nc(COc4cccc5ccccc45)[nH]c3c2)cc1	-4%	-24%	-5%	-9%	4µM*
Cc1ccc(S(=O)(=O)c2cc3c(=O)n4cccc(C)c4nc3n(Cc3ccco3)c2=N)cc1C	-3%	.	-16%	-23%	-18%
N#Cc1c(NC(=S)NC(=O)c2ccccc2)sc2c1CCC2	-12%	-2%	-9%	4µM*	-12%
Cc1cccc(C)c1NC(=O)CCCCCC1NC(=O)NC1C (centres undefined)	-6%	-7%	10%	25µM*	-15%
